Assay results published in PubChem BioAssay (NCATS).
Records with an inconclusive call do not appear. The source made the active and inactive calls. Calls come from the whole dose curve; as a rule, active = well fitted curve in the direction sought with a large enough effect; inconclusive = small, poorly fitted or top-dose-only effect, or another doubt; inactive = no such curve, though single readings can be large; an effect the other way counts as inactive or inconclusive.

experiment: Quantitative highthroughput screen to assess conditional lethalithy of P12 Ichikawa cells grown in RPMI1640 with dialyzed fetal bovine serum (RPMI+ds) (AID 1963880); details: ATP luminescence, 48 h; Potency: P12-Ichikawa viability; series mostly up to 45.8 µM; viability: at the top concentration;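 for viability: 100% = DMSO wells and 0% = empty wells on each plate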
Summary of the method: (§1)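 Each medium arm—HPLM with 10% dialyzed FBS, or RPMI1640 with 5 mM glucose and 10% untreated or dialyzed FBS—was screened against an 11-point, 3-fold compound titration for 48 h at 37 °C, with CellTiter-Glo luminescence as endpoint.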
Note: nearly all actives have a fitted effect of over 35% in size.
Potency is the fitted concentration of half-maximal effect.

For O=C(O)C[C@H](O)C[C@H](O)C=Cc1c(C2CC2)nc2ccccc2c1-c1ccc(F)cc1, which Potency is on record?
The Potency was 4.18 µM (active).

Which “viability” value does the source give for COc1ccc(-c2coc3cc(O)ccc3c2=O)cc1 here?
Its value is 98.7% (inactive).

Which Potency does the source give for CCC[C@H](NC(=O)C(C#N)=Cc1cccc(Br)n1)c1ccccc1 here?
The Potency was 26.4 µM (active).

For CC(C)N(C[C@H]1O[C@@H](n2cnc3c(N)ncnc32)[C@H](O)[C@@H]1O)C1CC(CCc2nc3ccc(C(C)(C)C)cc3[nH]2)C1 (stereo partly drawn), which Potency is on record?
Its Potency is 3.71 µM (active).

For CN[C@H]1[C@@H](O)[C@@H]2O[C@@H]3O[C@H](C)CC(=O)[C@]3(O)O[C@@H]2[C@@H](NC)[C@H]1O, which “viability” value is on record?
The value was 101% (inactive).

Which “viability” value does the source give for NNCCc1ccccc1 here?
The value was 95.6% (inactive).

With O=c1[nH]c(=O)n([C@H]2C[C@@H](O)[C@@H](CO)O2)cc1F as the compound, how does the Potency read?
The Potency was 0.0743 µM (active).

With OC[C@H]1O[C@@H](Oc2cc(O)cc(C=Cc3ccc(O)cc3)c2)[C@H](O)[C@@H](O)[C@H]1O as the compound, how does the “viability” value read?
The value was 91.6% (inactive).

Which Potency does the source give for COc1cc2c(Nc3ccc(Cl)c(Cl)c3F)ncnc2cc1OCC1C[C@@H]2CN(C)C[C@H]2C1 here?
Its Potency is 16.6 µM (active).

For C=CC[C@@H]1C=C(C)C[C@H](C)C[C@H](OC)[C@H]2O[C@@](O)(C(=O)C(=O)N3CCCC[C@H]3C(=O)O[C@H](C(C)=C[C@@H]3CC[C@H](O)[C@H](OC)C3)[C@@H](C)[C@@H](O)CC1=O)[C@@H](C)C[C@@H]2OC, which Potency is on record?
Its Potency is 6.62 µM (active).

With CNC(=O)c1ccc(N2C(=S)N(c3cnc(C#N)c(C(F)(F)F)c3)C(=O)C23CCC3)cc1F as the compound, how does the “viability” value read?
The value was 87.3% (inactive).

For O=c1cc(-c2ccc(O)cc2)oc2cc(O)cc(O)c12, which “viability” value is on record?
The value was 97.8% (inactive).

For Nc1ccn([C@@H]2O[C@H](CO)[C@H](O)C2(F)F)c(=O)n1, which Potency is on record?
The Potency was 0.0526 µM (active).

experiment: Quantitative highthroughput screen to assess conditional lethalithy of P12 Ichikawa cells grown in RPMI1640 with untreated serum (RPMI+s) (AID 1963881); details: ATP luminescence, 48 h; Potency: viability; series mostly up to 45.8 µM; viability: at the top concentration;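 for viability: 100% = DMSO wells and 0% = empty wells without cells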
Summary of the method: as §1

Which “viability” value does the source give for NCc1c[nH]c(=S)n1[C@H]1CCc2c(F)cc(F)cc2C1 here?
The value was 80.9% (inactive).

For CC(=O)NCC(=O)N1[C@H]2CC[C@H]1c1cc(Nc3ncc(C(F)(F)F)c(NC4CCC4)n3)ccc12, which Potency is on record?
The Potency was 0.132 µM (active).

With CC1=C(C(=O)Nc2cc3cn[nH]c3cc2F)C(c2ccc(C(F)(F)F)cc2)CC(=O)N1 (stereo not drawn) as the compound, how does the Potency read?
The Potency was 10.5 µM (active).

For O=C(O)C[C@H](O)C[C@H](O)C=Cc1c(C2CC2)nc2ccccc2c1-c1ccc(F)cc1, which Potency is on record?
Its Potency is 3.72 µM (active).

With COc1ccc(-c2coc3cc(O)ccc3c2=O)cc1 as the compound, how does the “viability” value read?
Its value is 96.8% (inactive).

Which “viability” value does the source give for O=c1c(-c2ccc(O)cc2)coc2cc(O)cc(O)c12 here?
The value was 78.1% (inactive).

With CCC1=C[C@@H]2CN(C1)Cc1c([nH]c3ccccc13)[C@@](C(=O)OC)(c1cc3c(cc1OC)N(C)[C@@H]1[C@@](O)(C(=O)OC)[C@H](OC(C)=O)[C@]4(CC)C=CCN5CC[C@]31[C@@H]54)C2 as the compound, how does the Potency read?
Its Potency is 0.0209 µM (active).

With CN[C@H]1[C@@H](O)[C@@H]2O[C@@H]3O[C@H](C)CC(=O)[C@]3(O)O[C@@H]2[C@@H](NC)[C@H]1O as the compound, how does the “viability” value read?
Its value is 95.9% (inactive).

For NNCCc1ccccc1, which “viability” value is on record?
The value was 87.8% (inactive).

For OC[C@H]1O[C@@H](Oc2cc(O)cc(C=Cc3ccc(O)cc3)c2)[C@H](O)[C@@H](O)[C@H]1O, which “viability” value is on record?
Its value is 87.7% (inactive).

With C=CC[C@@H]1C=C(C)C[C@H](C)C[C@H](OC)[C@H]2O[C@@](O)(C(=O)C(=O)N3CCCC[C@H]3C(=O)O[C@H](C(C)=C[C@@H]3CC[C@H](O)[C@H](OC)C3)[C@@H](C)[C@@H](O)CC1=O)[C@@H](C)C[C@@H]2OC as the compound, how does the Potency read?
The Potency was 6.62 µM (active).

Which “viability” value does the source give for CNC(=O)c1ccc(N2C(=S)N(c3cnc(C#N)c(C(F)(F)F)c3)C(=O)C23CCC3)cc1F here?
The value was 89.9% (inactive).

Which “viability” value does the source give for O=C(Nc1ccccc1)Nc1ccc(-c2ccc(C(=O)[C@H]3CCC[C@H]3C(=O)O)cc2)cc1 here?
The value was 87.8% (inactive).

For O=c1cc(-c2ccc(O)cc2)oc2cc(O)cc(O)c12, which “viability” value is on record?
The value was 97.9% (inactive).

For Nc1ccn([C@@H]2O[C@H](CO)[C@H](O)C2(F)F)c(=O)n1, which Potency is on record?
Its Potency is 0.0743 µM (active).

Which “viability” value does the source give for CC1(C)C(=O)N(CCN2CCC(C(=O)c3ccc(F)cc3)CC2)c2ccccc21 here?
Its value is 82.7% (inactive).

experiment: Quantitative highthroughput screen to assess conditional lethalithy of SEM cells grown in Human Plasma-Like Medium with dialyzed fetal bovine serum (HPLM+ds) (AID 1963882); details: SEM B-ALL cells in HPLM+ds, CellTiter-Glo viability, 48 h; series mostly up to 45.8 µM; viability: at the top concentration
Summary of the method: as §1

With O=C(Cc1cccc(OC(F)(F)F)c1)Nc1ccc(CCCCc2nnc(NC(=O)Cc3ccccn3)s2)nn1 as the compound, how does the Potency read?
The Potency was 0.0524 µM (active).

Which Potency does the source give for CC(=O)NCC(=O)N1[C@H]2CC[C@H]1c1cc(Nc3ncc(C(F)(F)F)c(NC4CCC4)n3)ccc12 here?
Its Potency is 0.118 µM (active).

With COc1ccc(-c2coc3cc(O)ccc3c2=O)cc1 as the compound, how does the “viability” value read?
Its value is 124% (inactive).

For CC(=O)Nc1sc2c(c1-c1nc3ccccc3s1)CNC2, which Potency is on record?
Its Potency is 18.7 µM (active).

For CC(=O)O[C@@]12CO[C@H]1C[C@H](O)[C@@]1(C)C(=O)[C@H](O)C3=C(C)[C@@H](OC(=O)C(O)[C@@H](NC(=O)OC(C)(C)C)c4ccccc4)C[C@@](O)([C@@H](OC(=O)c4ccccc4)[C@@H]21)C3(C)C (stereo partly drawn), which “viability” value is on record?
Its value is 5.01% (inactive).

For CCOC(=O)c1c(CSc2ccccc2)n(C)c2cc(Br)c(O)c(CN(C)C)c12, which “viability” value is on record?
The value was 92.4% (inactive).

With CC(N[C@H]1CCCC[C@H]1NC(=O)c1ccc(Cl)cc1)c1cccc2ccccc12 (stereo partly drawn) as the compound, how does the “viability” value read?
Its value is 108% (inactive).

With CCC1=C[C@@H]2CN(C1)Cc1c([nH]c3ccccc13)[C@@](C(=O)OC)(c1cc3c(cc1OC)N(C)[C@@H]1[C@@](O)(C(=O)OC)[C@H](OC(C)=O)[C@]4(CC)C=CCN5CC[C@]31[C@@H]54)C2 as the compound, how does the Potency read?
Its Potency is 0.059 µM (active).

Which “viability” value does the source give for CN[C@H]1[C@@H](O)[C@@H]2O[C@@H]3O[C@H](C)CC(=O)[C@]3(O)O[C@@H]2[C@@H](NC)[C@H]1O here?
Its value is 105% (inactive).

Which Potency does the source give for C[C@H](NCc1ccc(OCc2cccc(F)c2)cc1)C(N)=O here?
Its Potency is 0.469 µM (active).

For Cc1ccc(NC(=O)Nc2cc(C(F)(F)F)ccc2F)cc1Nc1ccc2c(c1)NC(=O)C2=Cc1ccc[nH]1, which Potency is on record?
Its Potency is 18.7 µM (active).

With O=c1[nH]c(=O)n([C@H]2C[C@@H](O)[C@@H](CO)O2)cc1F as the compound, how does the Potency read?
The Potency was 0.0235 µM (active).

For OC[C@H]1O[C@@H](Oc2cc(O)cc(C=Cc3ccc(O)cc3)c2)[C@H](O)[C@@H](O)[C@H]1O, which “viability” value is on record?
Its value is 116% (inactive).

Which Potency does the source give for COc1cc2c(Nc3ccc(Cl)c(Cl)c3F)ncnc2cc1OCC1C[C@@H]2CN(C)C[C@H]2C1 here?
Its Potency is 10.5 µM (active).

With Cc1cc(OCCCS(C)(=O)=O)cc(C)c1-c1cccc(COc2ccc3c(c2)OC[C@H]3CC(=O)O)c1 as the compound, how does the “viability” value read?
The value was 105% (inactive).

With C=CC[C@@H]1C=C(C)C[C@H](C)C[C@H](OC)[C@H]2O[C@@](O)(C(=O)C(=O)N3CCCC[C@H]3C(=O)O[C@H](C(C)=C[C@@H]3CC[C@H](O)[C@H](OC)C3)[C@@H](C)[C@@H](O)CC1=O)[C@@H](C)C[C@@H]2OC as the compound, how does the Potency read?
Its Potency is 3.32 µM (active).

For CNC(=O)c1ccc(N2C(=S)N(c3cnc(C#N)c(C(F)(F)F)c3)C(=O)C23CCC3)cc1F, which “viability” value is on record?
The value was 97.6% (inactive).

For CC(C)NC[C@@H](C(=O)N1CCN(c2ncnc3c2[C@H](C)C[C@H]3O)CC1)c1ccc(Cl)cc1, which Potency is on record?
Its Potency is 0.296 µM (active).

For CC(C)[N+]1(C)[C@@H]2CC[C@H]1CC(OC(=O)C(CO)c1ccccc1)C2 (stereo partly drawn), which Potency is on record?
Its Potency is 9.35 µM (active).

Which “viability” value does the source give for O=c1cc(-c2ccc(O)cc2)oc2cc(O)cc(O)c12 here?
The value was 102% (inactive).

Which “viability” value does the source give for N#Cc1ccc(COC[C@H]2O[C@@H](n3c(NCc4ccc(Cl)c(Cl)c4)nc4c(N)ncnc43)[C@@H](O)[C@@H]2O)cc1 here?
Its value is 87.4% (inactive).

For Nc1ccn([C@@H]2O[C@H](CO)[C@H](O)C2(F)F)c(=O)n1, which Potency is on record?
The Potency was 0.0118 µM (active).

Which Potency does the source give for Cc1cnn(C)c1C(=O)Nc1cc(Nc2ccc3c(C=Cc4ccccn4)n[nH]c3c2)ccc1F here?
Its Potency is 2.96 µM (active).

Which “viability” value does the source give for CC1(C)C(=O)N(CCN2CCC(C(=O)c3ccc(F)cc3)CC2)c2ccccc21 here?
Its value is 86.3% (inactive).
